Source: PubChem (The Scripps Research Institute Molecular Screening Center)
DAX1 inh-1 = blocks DAX1 repression of SF-1 activated StAR promoter | inhibition, % at 6.8 µM | hit rate 1.1% among 370,000 | HEK293T StAR-luciferase reporter, SF-1/DAX-1 repression relief;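 active means inhibition above the mean over all tested compounds plus 3 SD, cut at about 3.6% in these data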;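 further: higher inhibition means more luminescence from relief of DAX-1 repression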
hgDAF-12 ag = activates the H. glycines DAF-12 receptor ligand-binding domain; HEK293 GAL4-hgDAF12 UAS-luciferase reporter, agonist luminescence; normalized to butyrate control; activation, % at 6.8 µM; hit rate 1.8% among 370,000;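 active means activation above a cutoff set at the mean of all screened compounds plus 3 SD, cut at about 10% in these data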
ssDAF-12 act = activators of S. stercoralis DAF-12 nuclear receptor. HEK293 ssDAF-12/GRIP1 lit1-tk-luc reporter, luminescence; % of 3 µM dafachronic acid response. activation, % at 6.8 µM. hit rate 1% among 370,000. AID 652126;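 active means activation above the mean over all tested compounds plus 3 SD, cut at about 0.9% in these data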
DAX1 inh-2 = inhibitors of human orphan nuclear receptor DAX1 (NR0B1); P51843; HEK293 Gal4-DAX1 luciferase reporter, luminescence; inhibition, % at 6.75 µM; hit rate 0.99% among 340,000; AID 504766;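 active means inhibition above the mean over all tested compounds plus 3 SD, cut at about 4.2% in these data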;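 further: inhibition shows as a rise in luminescence from relieved DAX1 repression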
Target sequence (P51843 207-470 limits assumed): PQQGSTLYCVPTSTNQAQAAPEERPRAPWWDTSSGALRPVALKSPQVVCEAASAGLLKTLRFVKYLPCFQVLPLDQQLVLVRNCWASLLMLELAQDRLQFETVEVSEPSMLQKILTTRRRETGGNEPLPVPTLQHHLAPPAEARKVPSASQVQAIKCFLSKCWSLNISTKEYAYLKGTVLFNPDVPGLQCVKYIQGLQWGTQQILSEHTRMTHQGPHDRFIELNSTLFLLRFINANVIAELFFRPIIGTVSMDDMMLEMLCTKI
hcDAF12 agonist = activators of H. contortus DAF-12 nuclear receptor. activation, % at 6.8 µM. hit rate 1.4% among 370,000. HEK293 hcDAF-12 lit1-tk-luc reporter, luminescence; 0% DMSO, 100% Δ7-dafachronic acid;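 active means activation above the mean of all tested compounds plus 3 SD, cut at about 5.5% in these data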
AHR act = activators of human aryl hydrocarbon receptor; P35869; AHR-responsive luciferase reporter cells, luminescence; activation, % at 5 µM; hit rate 2.5% among 320,000; in the data active means activation above about 47%
Hits are given with their value; i = inactive; nt = no result shown. Compounds with a hit are over-represented: about 5.7% of the library has one in this group of screens.

SMILES	DAX1 inh-1	hgDAF-12 ag	ssDAF-12 act	DAX1 inh-2	hcDAF12 agonist	AHR act
Cc1nc2ccc(S(=O)(=O)NCC(=O)Nc3cccc(F)c3)cc2s1	i	i	i	i	i	i
CCOC(=O)c1c(C)[nH]c(C(=O)N(C)CC(=O)Nc2ccc(OCC)c(OCC)c2)c1C	i	i	i	i	i	nt
CCCCN1CCc2c([nH]c3ccccc23)C1=O	i	i	i	i	i	i
COc1cccc(CNC(=O)CSc2nnc3c(n2)[nH]c2ccc(C)cc23)c1	i	i	i	i	i	i
CCOC(=O)C1=CC[C@H]2c3c(c4ccccc4n3C)C(=O)C1N2C	i	i	i	5.1	i	i
Nc1nc(=O)n(C2CC(O)C(CO)O2)cc1Cl (centres undefined)	i	i	3.1	nt	i	nt
CCOc1cc(CNCc2cccnc2)ccc1OCC(=O)NC(C)(C)C	i	i	i	i	i	i
COCc1[nH]nc2c1C(c1ccc3c(c1)OCO3)N(Cc1ccccc1)C2=O (centres undefined)	i	i	i	nt	i	nt
Cn1c(Cn2c(=O)sc3ccccc32)nnc1SCC(=O)NCc1ccc2c(c1)OCO2	i	i	i	i	i	i
Cc1ccc2nc3sc(C(=O)N4CCOCC4)c(N)c3cc2c1	3.7	i	i	i	6.5	i
COc1cccc(C(=O)NCCS(=O)(=O)N2CCN(C(=O)c3ccco3)CC2)c1	i	i	i	i	i	i
Cc1ccc2nc(-c3ccc(NS(=O)(=O)c4ccc(F)c(F)c4)cc3)sc2c1	5.8	17	i	i	6.4	i
Cc1ccc(NC(=O)c2ccc(C(=O)c3ccccc3)cc2)nc1	3.9	i	i	i	i	i
Cc1ccc2c(c1)CCCN2CC(=O)N(C)c1c(N)n(Cc2ccccc2)c(=O)[nH]c1=O	i	i	1.3	i	i	i
Cc1ccccc1NC(=O)CCc1nnc2ccc(N3CCC4(CC3)OCCO4)nn12	i	i	i	i	i	i
O=C(CCNS(=O)(=O)c1ccc(OC(F)(F)F)cc1)N1CCN(S(=O)(=O)c2cccc(F)c2)CC1	i	i	i	i	i	i
O=C(COC(=O)C1CC1)NCc1ccccc1Cl	i	i	i	i	i	i
COc1ccccc1-c1nnc(SCC(=O)Nc2ccc(S(N)(=O)=O)cc2)n1C	i	i	i	i	i	i
O=C(/C=C/c1ccc(Cl)cc1)NC1CC2CCC1C2 (centres undefined)	i	11.4	i	i	i	i
CCn1ncc(Br)c1C(=O)Nc1sc2c(c1C(N)=O)CCC2	i	i	i	i	i	49.2
Cc1ccc(C(=O)C2CC2)c(C)c1	i	i	3.1	i	i	nt
CC(=O)c1ccc(NC(=O)c2ccccc2-c2ccccc2C(=O)O)cc1	i	i	i	i	i	i
Cc1ccc(C)c(-c2nc3cc(N)ccc3o2)c1	i	i	i	i	i	i
Cc1cc(C)cc(NC(=S)NCc2ccc3[nH]c4c(c3c2)CCCC4)c1	i	i	i	i	i	i
COc1ccc(NC(=O)c2cc(C3CCCCN3S(=O)(=O)Cc3ccccc3)on2)cn1 (centres undefined)	i	11.2	i	nt	i	nt
SMILES	DAX1 inh-1	hgDAF-12 ag	ssDAF-12 act	DAX1 inh-2	hcDAF12 agonist	AHR act
O=C(CSc1ccccc1F)Nc1ccc2c(c1)OCO2	i	11	i	i	i	i
Cc1ccc(C(=O)N2CCN(c3nc4ccccc4n3C)CC2)cc1	i	i	i	i	i	i
Cc1ccccc1-c1nnc(SCC(=O)Nc2cccnc2Cl)o1	8.3	i	i	i	i	i
CC(=O)n1cc([C@H]2C=C(C(N)=O)O[C@@H](OCc3ccc(CO)cc3)C2)c2ccccc21	i	i	i	i	i	73.3
Cc1ccc(NC2SC(=O)N(CC(=O)O)C2=O)cc1 (centres undefined)	i	i	1.2	i	i	i
c1ccc(-c2ccc(-c3nc(-c4ccncc4)no3)cc2)cc1	i	i	i	i	i	i
O=C(COC(=O)CCc1c[nH]c2ccccc12)NC(c1ccccc1)c1ccccc1	i	i	i	i	i	i
CC(C)[C@H](NC(=O)N1c2ccccc2NC(=O)[C@@H]1C(C)C)C(=O)N[C@@H](C(=O)O)c1ccccc1	i	i	i	4.5	i	i
O=C(COC(=O)CCN1C(=O)C2CC=CCC2C1=O)Nc1ccc([N+](=O)[O-])cc1 (centres undefined)	i	i	i	i	i	i
CCN1C(=O)[C@H]2[C@@H](c3ccc(-c4ccccc4)cc3)N3CCC[C@@]3(C(=O)OC)[C@H]2C1=O	i	i	i	i	i	i
COC(=O)[C@H](CC(C)C)N(Cc1cn(Cc2ccc(C)cc2)nn1)S(=O)(=O)c1ccc(F)cc1Br	i	i	i	nt	i	nt
O=C(Nc1ccc(Cl)cc1)C1CCCN(S(=O)(=O)c2cnc[nH]2)C1 (centres undefined)	i	i	i	i	i	i
CCc1ccc(C(=O)/C=C/Nc2ccc(S(=O)(=O)Nc3onc(C)c3C)cc2)cc1	i	11.4	i	i	i	i
COc1cc(/C=C2/NC(=O)NC2=O)cc(Br)c1OCc1ccccc1	i	i	i	i	i	58.7
N#Cc1nc(-c2ccco2)oc1NCCCn1ccnc1	i	i	i	i	i	70.1
Nc1c(C=C2C=CC(=O)C=C2)c(=O)nc2snc(SCc3ccccc3)n12	i	i	i	i	i	i
O=S(=O)(Nc1ccc(-c2nc3cccnc3s2)cc1)c1ccc(Cl)s1	i	i	i	i	i	69
O=C(NCCc1c[nH]c2ccccc12)c1c(Cl)nc2sccn12	i	i	i	i	i	i
CC(=O)Nc1ccc(S(=O)(=O)N2C(C)CCCC2C)cc1 (centres undefined)	i	i	i	i	i	i
COc1ccccc1C(=O)NNC(=O)c1ccc(C)cc1	i	i	i	i	i	i
COCCn1c(SCC(=O)Nc2ccc(F)cc2)nc2c([nH]c3ccccc32)c1=O	i	i	i	i	i	i
CCc1nc2ccc(C(=O)NCCN3CCOCC3)cn2c1N(C)Cc1ccc(OC)cc1	i	i	i	nt	i	nt
CC(=O)N1C(=O)C(=C2C=C(C)OC(C)=C2)c2ccccc21	i	i	i	i	i	55
Cc1c(NS(=O)(=O)c2ccc(Br)cc2)c(=O)n(-c2ccccc2)n1C	i	i	i	i	i	i
CC(=O)N/C(=C\c1ccccc1)C(=O)OCC(=O)NC1CCS(=O)(=O)C1 (centres undefined)	i	i	i	i	i	i
SMILES	DAX1 inh-1	hgDAF-12 ag	ssDAF-12 act	DAX1 inh-2	hcDAF12 agonist	AHR act
COc1ccc(NC(=O)CO/N=C2\CCCc3nonc32)cc1	i	i	i	i	i	i
O=C(OCC#CCSc1nnc(-c2cccc3ccccc23)o1)c1ccsc1	nt	11.0	i	nt	i	nt
Cc1cc(C)c2cc(CN(Cc3ccco3)C(=S)NCC3CCCO3)c(=O)[nH]c2c1 (centres undefined)	i	i	i	i	i	i
COCCNC(=S)N1CCc2cc(OC)c(OC)cc2C1c1cccs1 (centres undefined)	i	i	i	i	i	i
O=C(N/N=C1\CCc2ccccc21)c1ccc(O)cc1	i	i	i	i	i	i
CCC(Cc1ccccc1)NC(=O)C1=C(C)C(=O)OC12CCC(C)CC2 (centres undefined)	i	i	i	i	i	i
COc1ccc(OC)c(S(=O)(=O)Oc2ccc(N)c3ccccc23)c1	i	i	i	i	i	61
Cc1ccc(/C=C/C(=O)Nc2ccc(N(C)C)cc2)o1	i	i	1.6	i	i	i
